An excerpt weighted towards active compounds, which were near 2.4% of everything screened.
Pol beta inh – DNA polymerase beta (human) inhibition; P06746; Pol beta primer extension/strand displacement, fluorescence kinetic; Potency, µM (highest dose often 114 µM), most hits filed as inhibitors; hit rate 1.3% among 340,000
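Preincubation: enzyme (10 nM) with compound, 15 min, RT. Reaction: substrate added to 50 nM final. Reads: 0 and 10 min. Analysis: normalized, Hill fit.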
Pol kappa inh – DNA polymerase kappa (human) inhibition; Q9UBT6; hit rate 0.53% among 400,000; purified Pol kappa, fluorescent DNA synthesis assay, 10 min; Potency, µM (series often up to 107 µM), actives largely listed as inhibitors
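50 nM final substrate added after 15 min RT preincubation of 10 nM Pol kappa with compound; fluorescence read at 0 and 10 min.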
FEN1 inh – blocks human flap endonuclease 1. P39748. Recombinant FEN1 flap cleavage, fluorescence, 15 min. Potency, µM (doses to about 114 µM), hits mostly inhibitors. hit rate 0.35% among 390,000; note: nearly all actives have a fitted effect of over 65% in size
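In this screen, 50 nM flap DNA substrate was added to 10 nM FEN1 pretreated with compound for 15 min at room temperature; cleavage was followed with reads at 0 and 15 min, and Hill fitting gave concentration–response parameters.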
WRN helicase inh – WRN helicase (human) inhibition. WRN helicase unwinding, fluorescent forked duplex, kinetic. Q14191. hit rate 0.46% among 360,000. Potency, µM (top dose mostly 114 µM), actives largely listed as inhibitors. AID 651768; note: nearly all actives have a fitted effect of over 55% in size
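WRN at 20 nM final was preincubated with compound for 15 min at room temperature; reaction started with 100 nM forked duplex oligonucleotide carrying fluorophore and quencher plus 2 mM ATP (final). Unwinding followed kinetically by red fluorescence (ex 525/em 598 nm).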
Pol iota inh – DNA polymerase iota (human) inhibition | Q9UNA4 | Pol iota fluorescent replication assay, 10 min | Potency, µM (highest dose often 115 µM), hits mostly inhibitors | hit rate 1% among 390,000
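Fluorescent replication assay read twice, at 0 min and 10 min after adding 50 nM (final) substrate. Enzyme (10 nM) and compounds were first incubated 15 min at room temperature; enzyme-free buffer wells were negative controls.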
Pol eta inh – DNA polymerase eta (human) inhibition. Q9Y253. hit rate 1.2% among 390,000. recombinant Pol eta, fluorescent DNA replication assay. Potency, µM (titrated, usually from 114 µM), hits mostly inhibitors
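Pol eta at 10 nM preincubated with compounds 15 min at room temperature; reaction started with fluorescent substrate (50 nM final) and read kinetically at 0 and 10 min.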
Large screens that a line does not name were inactive; ! = repeats disagree. Calls come from the whole dose curve; as a rule, active = well fitted curve in the direction sought with a large enough effect; inconclusive = small, poorly fitted or top-dose-only effect, or another doubt; inactive = no such curve, though single readings can be large; an effect the other way counts as inactive or inconclusive.

Cc1ccc(NC(=O)Cn2c(=O)ccc3cc(S(=O)(=O)N4CCCC4)ccc32)cc1N(C)C	none (no result: WRN helicase inh)
CCCc1ccc(C(=O)NNC(=O)c2ccc(Br)cc2)cc1	Pol beta inh 45µM, Pol iota inh inconclusive, Pol eta inh inconclusive
CCCC(C)NC(=O)Cc1ccc(S(=O)(=O)N2CCOCC2)s1 (stereo unspecified)	none (no result: Pol beta inh)
COc1ccc2cc(C(=O)Nc3ccccc3)sc(=O)c2c1OC	Pol beta inh 22µM, Pol kappa inh inconclusive, Pol eta inh inconclusive
CCC(=O)OCOc1ccc(/C=C2/CCC(CN(C)C)C2=O)cc1 (stereo unspecified)	WRN helicase inh 11µM, Pol iota inh inconclusive, Pol eta inh 13µM (no result: Pol beta inh)
COc1ccc(-c2nnc(SCC(=O)Nc3cccc(F)c3)s2)cc1	Pol beta inh 35.5µM (no result: WRN helicase inh)
Cc1cc(C)c2c(=O)n(CC(=O)Nc3ccc(Cl)cc3)sc2n1	FEN1 inh inconclusive
COc1cc(OC)c(Nc2c3c(nc4nc(-c5cccs5)nn24)CCCC3)cc1Cl	Pol iota inh inconclusive (no result: WRN helicase inh)
COc1ccc2c(c1)CC(C(=O)NCc1ccc(F)cc1)CO2 (stereo unspecified)	none (no result: WRN helicase inh)
O=C(Nc1nnc(S(=O)(=O)N2CCc3ccccc32)s1)c1ccccc1Cl	none (no result: WRN helicase inh)
COc1ccc(CN(CCO)CCO)cc1[N+](=O)[O-]	none
Cc1ccc(-c2nc(S(=O)(=O)c3ccc(C)cc3)c(SCC(=O)c3ccccc3)o2)cc1	Pol iota inh inconclusive (no result: WRN helicase inh)
COc1ccccc1NC(=O)CSc1nc(O)cc(=O)n1-c1ccccc1OC	Pol beta inh inconclusive, Pol iota inh 39.8µM
COc1ccccc1N1CCN(CC(O)COc2ccc(C)cc2C(C)(C)C)CC1 (stereo unspecified)	FEN1 inh inconclusive, Pol iota inh inconclusive (no result: WRN helicase inh)
COc1ccccc1CNS(=O)(=O)c1ccc2[nH]cc(C(=O)O)c(=O)c2c1	Pol beta inh 28.2µM, Pol kappa inh 79.4µM, Pol iota inh inconclusive, Pol eta inh 3.16µM
COc1cc(/C=N/Nc2ccccc2)ccc1O	Pol iota inh inconclusive
Cc1cccc(N2CC(C(=O)Nc3nnc(SCC(=O)NCC4CCCO4)s3)CC2=O)c1 (stereo unspecified)	Pol kappa inh inconclusive, WRN helicase inh inconclusive, Pol iota inh inconclusive, Pol eta inh 20µM
CC(C)(C)c1cc(CN2CCN(CCO)CC2)cc(C(C)(C)C)c1O	Pol beta inh 0.89µM
CCOC(=O)c1ccc(N2C(=O)C3CC=CCC3C2=O)cc1 (stereo unspecified)	Pol iota inh 89.1µM
Cc1ccc(-c2ccc(=O)n(CC(=O)N3CCN(c4cccc(C)c4)C(C)C3)n2)cc1 (stereo unspecified)	Pol iota inh 79.4µM
O=S1(=O)Nc2c(cc(Cl)c3ccc(Cl)nc23)-c2ccccc21	Pol kappa inh 79.4µM, FEN1 inh inconclusive, Pol iota inh inconclusive (no result: Pol beta inh, WRN helicase inh, Pol eta inh)
Cc1cc(N2CCN(c3cccc(C)c3C)CC2)n2cnnc2n1	Pol beta inh 0.16µM, Pol iota inh inconclusive (no result: WRN helicase inh)
O=S(=O)(Nc1nc2n(n1)C(c1ccc(F)cc1)C=C(c1ccc(Cl)cc1)N2)c1ccccc1 (stereo unspecified)	Pol eta inh 89µM (no result: WRN helicase inh)
Cc1ccc(NC(=O)Nc2c[nH]c(=O)[nH]c2=O)c(Cl)c1	Pol beta inh inconclusive (no result: WRN helicase inh)
COc1ccc2cc3[n+](cc2c1O)CCc1cc2c(cc1-3)OCO2	WRN helicase inh 50µM (no result: Pol beta inh, Pol kappa inh, FEN1 inh, Pol iota inh, Pol eta inh)
COc1ccc(CCn2c(=O)c3cccnc3n(CC(=O)Nc3ccc(C)c(F)c3)c2=O)cc1OC	none (no result: WRN helicase inh)
O=C(NC1CCCC1)c1ccc2c(c1)N(Cc1ccc(F)cc1)C(=O)c1ccccc1S2	none (no result: WRN helicase inh)
CCN(C(=O)COC(=O)c1cc2c(s1)CCC(C)C2)c1c(N)n(Cc2ccccc2)c(=O)[nH]c1=O (stereo unspecified)	Pol iota inh inconclusive, Pol eta inh inconclusive (no result: Pol beta inh)
Cc1ccc(N2CC(C(=O)Nc3ccc(S(=O)(=O)NCC4CCCO4)cc3)CC2=O)cc1 (stereo unspecified)	Pol beta inh 56.2µM, Pol iota inh inconclusive
COc1ccc(S(=O)(=O)n2nc(C)c(S(=O)(=O)N3CCCCCC3)c2C)cc1OC	none (no result: WRN helicase inh)
Cc1[nH][nH]c(=O)c1C(c1ccc(N(C)C)c(Br)c1)c1c(C)[nH][nH]c1=O	none
Cc1ccc2oc(-c3cccc(NC(=S)NC(=O)c4cccs4)c3)nc2c1	none
COc1ccc2oc(-c3ccco3)cc(=O)c2c1	Pol beta inh 50µM
O=c1c2cc(F)ccc2sn1-c1ccccc1	FEN1 inh 79µM (no result: Pol beta inh)
CCN1CCN(Cc2ccc(NC(=O)c3ccc(C)c(/C=C/c4cnc(Nc5cc(N6CCNCC6)nc(C)n5)cn4)c3)cc2C(F)(F)F)CC1	FEN1 inh 13µM, WRN helicase inh 20µM!, Pol iota inh inconclusive, Pol eta inh 79µM
Cc1noc(NS(=O)(=O)c2ccc(NC(=O)C(Cl)(Cl)Cl)cc2)c1C	none
CCOCCCNc1nc2c(C)cccn2c(=O)c1/C=C1\SC(=S)N(CC(C)C)C1=O	none
C=CCc1ccccc1OCCSc1nc(-c2cccs2)nc2cc(=O)[nH]n12	Pol beta inh 25µM, Pol kappa inh inconclusive, Pol iota inh inconclusive, Pol eta inh 79µM (no result: WRN helicase inh)
O=C1OCC2OC(O)C(O)C(O)C2OC(=O)c2cc(O)c(O)c(O)c2-c2c(O)c(O)c3oc(=O)c4c(c(O)c(O)c5oc(=O)c2c3c54)-c2c1cc(O)c(O)c2O (stereo unspecified)	Pol beta inh 0.16µM (no result: Pol kappa inh, FEN1 inh, WRN helicase inh, Pol iota inh, Pol eta inh)
COc1ccc(C(=O)Nc2nc3ccccc3[nH]2)cc1OC	none
COc1ccc2nc(N=Nc3ccc(O)c4ccccc34)sc2c1	Pol beta inh 45µM, Pol eta inh inconclusive
O=C(NCc1ccccc1Br)c1ccc2c(c1)nc1n2CCOC1	none (no result: WRN helicase inh)
Cc1ccc(-c2nc(N/N=C/c3ccncc3)c3ccccc3n2)cc1	Pol beta inh inconclusive, Pol iota inh inconclusive, Pol eta inh 45µM
Cc1ccc(-c2noc(CNC(=O)c3ccc(C)c(Cl)c3)n2)cc1	Pol eta inh inconclusive (no result: WRN helicase inh)
Cc1ccc(-c2c(CN3CCN(c4cccc(C)c4)C(C)C3)csc2C)cc1 (stereo unspecified)	none (no result: WRN helicase inh)
C/C(=N\NC(=O)c1ccc(CSc2nc(C)cc(C)n2)cc1)c1ccco1	Pol beta inh 56.2µM
O=C1C2C3C=CC(C3)C2C(=O)N1CNc1ccc(O)cc1 (stereo unspecified)	Pol beta inh 40µM (no result: Pol kappa inh, FEN1 inh, WRN helicase inh, Pol iota inh, Pol eta inh)
CN(CCC#N)c1ccc(/C=C/c2ccnc3ccccc23)cc1	none (no result: Pol beta inh, WRN helicase inh, Pol eta inh)
N#CC1=C(N)n2c(s/c(=C\c3ccco3)c2=O)=C(C#N)C1c1ccco1 (stereo unspecified)	Pol beta inh 7.1µM, Pol kappa inh 22µM, FEN1 inh 45µM, WRN helicase inh 40µM, Pol iota inh 7.9µM, Pol eta inh 3.2µM
C#CCOCCOCCOCCNc1nc(N2CCN(C(=O)CCCCCCCCCCNC(=O)[C@H](CO)n3cc(CCCSC)nn3)CC2)nc(N2CCN(C(=O)CCCCCCCCCCNC(=O)[C@H](CCCN=C(N)N)n3cc(C[C@@H](C)CC)nn3)CC2)n1	FEN1 inh 22µM, WRN helicase inh inconclusive, Pol iota inh inconclusive, Pol eta inh inconclusive (no result: Pol beta inh)
Cc1ccc2oc(-c3cccc(NC(=S)NC(=O)/C=C/c4ccco4)c3)nc2c1	Pol beta inh 44.7µM, Pol kappa inh inconclusive, WRN helicase inh inconclusive, Pol iota inh inconclusive, Pol eta inh 12.6µM
CC1=CN2C(=N)/C(=C/c3ccco3)C(=O)N=C2S1	Pol beta inh inconclusive, WRN helicase inh inconclusive, Pol eta inh inconclusive
